# In all, about 390,000 compounds went through this assay and about 17,000 (4.4%) were called active. About 8% were inconclusive and are not listed. The full list was thinned out, with actives kept by preference. A number with no mark means an inactive call. The call rests on the fitted dose curve; in most records, active means well fitted inhibition curve with a large enough effect; inconclusive means small, poorly fitted or top-dose-only effect; inactive means no such curve, though single readings can be large or run the other way.
# Target: Lysine-specific demethylase 4A (Homo sapiens) (UniProt O75164)
# Assay: qHTS Assay for Inhibitors of JMJD2A-Tudor Domain; further: nearly all actives have a fitted effect of over 50% in size
# Conditions: AlphaScreen JMJD2A-Tudor / H3K4me3 peptide binding; series mostly up to 114 µM; activity change, negative = inhibition: at the top concentration
# Description: JMJD2A is a jumonji-domain-containing lysine demethylase that uses Fe(II) together with 2-OG to effect oxidative demethylation of histones. Methylation is one of many […] modification that affect epigenetic transcription. […] It is proposed that the functions of JmjD2A binding to the histones, is to maintain marks after they are installed and to spread the modifications by […], establishing a self-propagating cycle for rapid methylation over a large area of chromatin. […] Thus, small molecule targeting of the JMJD2A-tudor domain interaction with its target methylhistone mark is expected to enable sophisticated experiments probing the fine regulatory pathways leading to selective demethylation of a given methyllysine locus based on the methylation state of adjacent histone marks. A quantitative high throughput AlphaScreen has been developed to identify small molecule inhibitors based on a protocol published by NCGC and SGC [4].
# Although AlphaScreen has significant advantages with its utility in a variety of epigenetic target assays, the primary screening data provided in this deposition should be used with caution due to the prevalence of screening artifacts. The top compound concentration tested was high (>100uM) in this assay, which increases number of actives and potential artifacts. An AlphaScreen counterscreen is highly recommended to be run against any putative actives to eliminate non-specific artifacts. Alternatively, one can use other AlphaScreen assays in PubChem to filter out promiscuous hits.
# [1] Lee, J. et al. Distinct binding modes specify the recognition of methylated histone H3K4 and H4K20 by JMJD2A-tudor. Nat Struct Mol Biol. 15(1); 109-11. 2008. PMID: 18084306
# [2] Yasgar, et al. Compound Management for Quantitative High-Throughput Screening. JALA. 2008 Apr;13(2):79-89. PMID: 18496600
# [3] Inglese, et al. Quantitative high-throughput screening: a titration-based approach that efficiently identifies biological activities in large chemical libraries. Proc Natl Acad Sci. 1;103(31):11473-8. 2006. PMID: 16864780
# [4] Quinn et al. A homogeneous method for investigation of methyl-dependent protein-protein interactions in epigenetics. Nucleic Acids Res., 38(2):e11. 2010. PMID: […]
# [5] Baell,Holloway. New substructure filters for removal of pan assay interference compounds (PAINS) from screening libraries and for their exclusion in bioassays. J Med Chem. 53(7):2719-40. 2010. PMID: 20131845
# NIH Molecular Libraries Probe Production Network [MLPCN]
# NIH Chemical Genomics Center [NCGC]
# Structural Genomics Consortium (SGC)
# To each well of a 1,536w plate, 2ul of JMJD2A-Tudor (final 100nM) and 1ul biotinylated histone peptide methylated at Lys4 [b-H3(1-18)K4me3] (final 50nM) were added in 1x PBS buffer, pH 7.4, containing 0.01% Tween-20, using a nanoliter dispenser. Formation of a protein-peptide complex proceeded at room temperature for 30 min. A Kalypsys pin-tool transferred 23nl of library compound solution in DMSO to each well. Following a 30 min incubation of the protein-peptide complex with compounds at room temperature, a mixture of 40 µg/mL each streptavidin-coated donor and nickel chelate acceptor AlphaScreen beads (final 10 µg/mL) was added in a 1ul dispense for a final volume of 4ul, followed by a brief centrifugation (1000 rpm, 1 min). Plates were incubated protected from the light for 20 min at room temperature. Microplates were then read on an EnVision multilabel plate reader using the 1,536 plate HTS AlphaScreen aperture (excitation time 80 ms, measurement time 240 ms).
# On the % scale 0 is the no-effect control and ±100 the full control effect; potency means the concentration at half of the fitted maximal effect.
# Sequence of Lysine-specific demethylase 4A (Homo sapiens) (O75164 whole entry, looked up, the tested form may be a part): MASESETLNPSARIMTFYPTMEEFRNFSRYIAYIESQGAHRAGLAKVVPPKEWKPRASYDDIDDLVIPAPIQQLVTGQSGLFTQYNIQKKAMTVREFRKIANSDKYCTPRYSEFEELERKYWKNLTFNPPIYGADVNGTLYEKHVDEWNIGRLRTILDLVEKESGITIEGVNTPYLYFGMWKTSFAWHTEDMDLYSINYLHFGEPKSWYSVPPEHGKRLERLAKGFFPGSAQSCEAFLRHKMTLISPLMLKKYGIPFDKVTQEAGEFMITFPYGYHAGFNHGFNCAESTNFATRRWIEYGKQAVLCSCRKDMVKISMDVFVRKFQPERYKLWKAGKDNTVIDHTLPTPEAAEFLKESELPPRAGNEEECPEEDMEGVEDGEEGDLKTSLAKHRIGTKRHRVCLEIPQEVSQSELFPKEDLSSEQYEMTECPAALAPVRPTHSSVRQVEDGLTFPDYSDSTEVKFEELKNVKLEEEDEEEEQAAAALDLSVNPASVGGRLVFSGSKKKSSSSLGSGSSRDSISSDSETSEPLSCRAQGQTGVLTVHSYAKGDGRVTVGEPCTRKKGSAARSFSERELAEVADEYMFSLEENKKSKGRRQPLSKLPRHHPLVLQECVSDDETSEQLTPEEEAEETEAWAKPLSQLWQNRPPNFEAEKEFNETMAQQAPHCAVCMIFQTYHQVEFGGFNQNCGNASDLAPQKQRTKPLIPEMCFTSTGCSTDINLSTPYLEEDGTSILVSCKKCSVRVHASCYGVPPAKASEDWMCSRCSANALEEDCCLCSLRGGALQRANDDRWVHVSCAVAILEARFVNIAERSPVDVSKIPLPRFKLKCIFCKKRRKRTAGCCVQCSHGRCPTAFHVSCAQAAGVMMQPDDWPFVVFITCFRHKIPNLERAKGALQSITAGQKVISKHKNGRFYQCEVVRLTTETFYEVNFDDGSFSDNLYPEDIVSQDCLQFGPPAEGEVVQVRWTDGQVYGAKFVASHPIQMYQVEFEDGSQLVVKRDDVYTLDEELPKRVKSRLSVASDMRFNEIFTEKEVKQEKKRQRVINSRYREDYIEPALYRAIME
SMILES,"activity change, negative = inhibition",Potency
COc1ccc(S(=O)(=O)NCC(=O)NC2CC2)cc1OC,-9.62% (inactive),–
Cc1ccsc1CN(C(=O)c1oc2ccc(Br)cc2c1C)C1CCS(=O)(=O)C1 (stereo not given),-14.9% (inactive),–
CC(=O)c1c(C)n(-c2ccc(C)cc2)c2ccc(O)cc12,-2.04% (inactive),–
Cc1ccc(N2CCN(c3ccc(C)cc3)C2c2ccccn2)cc1,–,25.1 µM (active)
NS(=O)(=O)c1ccc(NC(=O)C(=O)Nc2ccc3nc4n(c(=O)c3c2)CCCCC4)cc1,-3.02% (inactive),–
CCc1ccc(NS(=O)(=O)c2ccc3[nH]cc(C(=O)NCCc4cccc(C)c4)c(=O)c3c2)cc1,-5.77% (inactive),–
Cc1c(OC(C)C(=O)N[C@@H](Cc2ccccc2)C(=O)O)ccc2c3c(c(=O)oc12)CCCC3 (stereo not given in full),-10.9% (inactive),–
CCOC(=O)c1cccc(NS(=O)(=O)c2cn(C)c(C)n2)c1,-7.67% (inactive),–
O=C(NCCCc1ccccc1)c1ccc2c(c1)sc1nc(-c3ccc(F)cc3)cn12,-15.5% (inactive),–
Cn1ccc2cc(S(=O)(=O)N3CCCC(C(=O)NCc4ccccc4F)C3)ccc21 (stereo not given),-11.2% (inactive),–
O=c1[nH]c(CSc2ncc(-c3ccc(F)cc3)n2Cc2ccco2)nc2ccccc12,–,35.5 µM (active)
CCN(Cc1ccccc1)Cc1c(O)ccc2c(=O)c(-c3ccc(Cl)cc3Cl)coc12,2.42% (inactive),–
CCCCc1nn2c(=O)cc(COC(=O)c3ccccc3NC(=O)C(C)(C)C)nc2s1,-11.6% (inactive),–
c1ccc(C(=NNc2nc3ccccc3s2)c2ccccn2)cc1,–,31.6 µM (active)
Cc1cc(NC(=O)COc2ccccc2C#N)no1,-12.1% (inactive),–
O=C1CC(Sc2ncn[nH]2)C(=O)N1c1ccccc1 (stereo not given),–,39.8 µM (active)
CC1CCC(N2CC(=O)N(CCC3=CCCCC3)C(c3ccc(F)cc3)C2=O)CC1 (stereo not given),7.65% (inactive),–
CCC1CCCCN1Cc1c(O)ccc2c(=O)c(Oc3ccccc3Cl)c(C(F)(F)F)oc12 (stereo not given),-3.78% (inactive),–
Cc1cc(C)n2nc(SCC(N)=O)nc2n1,-32.6% (inactive),–
CCc1cc2c(cc3c(=O)n(CC(=O)N4CCN(c5cc(Cl)ccc5C)CC4)nc(CC)n32)s1,-21.8% (inactive),–
Cc1ccc(C)c(S(=O)(=O)N2CCN(C(=O)Nc3ccccc3)CC2)c1,-24% (inactive),–
CCOc1cc(C2c3c(-c4ccc(Br)cc4)n[nH]c3C(=O)N2c2ccc(Cl)cc2)ccc1O (stereo not given),-21% (inactive),–
Cc1ccc(S(=O)(=O)CC(=O)NC(C)c2ccccc2)cc1 (stereo not given),-13.7% (inactive),–
O=c1[nH]c2cc(Br)ccc2n2cccc12,0.336% (inactive),–
C#CCOCCOCCOCCNc1nc(N2CCN(C(=O)Cn3cc(CCO)nn3)CC2)nc(N2CCN(C(=O)[C@H](CCCCN)n3cc(CCCC)nn3)CC2)n1,-18.8% (inactive),–

SMILES,"activity change, negative = inhibition",Potency
COc1ccccc1CNC(=O)C(=O)NCC(c1cccs1)S(=O)(=O)c1cccs1 (stereo not given),-17.5% (inactive),–
Cc1ccc(C(=O)Nc2ccc(OCc3cc(=O)n4c5c(sc4n3)CCCC5)cc2)cc1,6.29% (inactive),–
CCOCCCNC(=O)c1c(NC(=O)c2nc(SC)ncc2Cl)sc2c1CCCC2,-9.72% (inactive),–
CC1CCCN(S(=O)(=O)c2ccc(C(=O)Nc3nnc(-c4ccncc4)o3)cc2)C1 (stereo not given),-35.7% (inactive),–
COc1ccc(C(=O)Nc2cccc(C(=O)OCc3cc(=O)n4c5c(sc4n3)CCCC5)c2)cc1,-28.5% (inactive),–
CCOc1ccc2nc(/N=C/c3nc(-c4ccccc4)oc3O)sc2c1,0.641% (inactive),–
O=[N+]([O-])c1ccccc1Nc1ccc(O)cc1,–,63.1 µM (active)
CCN1CCc2nc3sc(C(=O)Nc4ccccc4OC(F)(F)F)c(N)c3cc2C1,-23.5% (inactive),–
Cc1ccc(-n2ncc(C(=O)N(C)Cc3ccccc3)c2-n2cccc2)cc1,-24.5% (inactive),–
O=C(c1ccc(S(=O)(=O)N2CCCC2)cc1)N1CCN(c2ccccc2F)CC1,0% (inactive),–
Cc1cccc(NC(=O)Cn2cc(S(=O)(=O)Cc3ccccc3Cl)c3ccccc32)c1,-14.9% (inactive),–
CCCCN=C1N/C(=C\c2ccco2)C(=O)N1c1ccccc1,-29.4% (inactive),–
CCOn1c(=O)c(=O)n(O)c2ccccc21,–,44.7 µM (active)
CCOC(=O)c1oc2ccc(S(=O)(=O)n3nc(-c4ccccc4OC)cc3N)cc2c1C,-22.2% (inactive),–
CCOC(=O)NN1C(=O)c2ccccc2NC1c1cccc(O)c1 (stereo not given),-2.14% (inactive),–
O=c1n(Cc2cccc(C(F)(F)F)c2)c2ccccc2c2nc(-c3ccccc3)nn12,-7.28% (inactive),–
Nc1ccccc1SC(C[N+](=O)[O-])c1ccccc1 (stereo not given),–,6.31 µM (active)
COc1cccc(NC(=O)CN2C(=O)c3ccccc3Sc3ncccc32)c1,-27.8% (inactive),–
COC(=O)c1ccc(C2C(C(=O)Nc3ccccc3)=C(C)Nc3nc4ccccc4n32)cc1 (stereo not given),-17.2% (inactive),–
COc1ccc(Cn2c(C(=O)O)c(CNCc3cccc(OC)c3)c3ccc(C)cc32)cc1,-27.9% (inactive),–
Cc1nn(C)cc1C(=O)NNC(=S)Nc1ccc(Cl)cc1,-20.5% (inactive),–
Cc1ccc(C)c(S(=O)(=O)N2CC(=O)Nc3ccccc32)c1,–,79.4 µM (active)
COC(=O)c1ccc(NC(=O)c2cc(S(=O)(=O)N3CCC(C)CC3)cn2C)cc1,-10.5% (inactive),–
COc1cnc(-c2ccccn2)nc1Oc1ccc(C(C)(C)C)cc1,–,31.6 µM (active)
COC(=O)C1=C(c2ccccc2)c2ccccc2S(=O)(=O)N1CC(=O)Nc1ccccc1C(F)(F)F,-24.2% (inactive),–
